# Hit rate of the full screen: of about 310,000 compounds, about 14,000 (4.5%) showed an effect of 50% or more. Effects have a minus sign here. The list comes from a sample in which strong results are over-represented; it also holds similar structures and randomly drawn compounds.
# Molecular target: human ether-à-go-go-related gene (hERG) potassium channel (human, UniProt Q12809)
# Assay: primary screen, population patch clamp on CHO cells stably expressing hERG; higher = less effect of the substance
# 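Also: peak tail current of the secondary pulse compared with the same well before compound.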
# human ether-à-go-go-related gene (hERG) potassium channel, sequence (Q12809 whole entry, looked up): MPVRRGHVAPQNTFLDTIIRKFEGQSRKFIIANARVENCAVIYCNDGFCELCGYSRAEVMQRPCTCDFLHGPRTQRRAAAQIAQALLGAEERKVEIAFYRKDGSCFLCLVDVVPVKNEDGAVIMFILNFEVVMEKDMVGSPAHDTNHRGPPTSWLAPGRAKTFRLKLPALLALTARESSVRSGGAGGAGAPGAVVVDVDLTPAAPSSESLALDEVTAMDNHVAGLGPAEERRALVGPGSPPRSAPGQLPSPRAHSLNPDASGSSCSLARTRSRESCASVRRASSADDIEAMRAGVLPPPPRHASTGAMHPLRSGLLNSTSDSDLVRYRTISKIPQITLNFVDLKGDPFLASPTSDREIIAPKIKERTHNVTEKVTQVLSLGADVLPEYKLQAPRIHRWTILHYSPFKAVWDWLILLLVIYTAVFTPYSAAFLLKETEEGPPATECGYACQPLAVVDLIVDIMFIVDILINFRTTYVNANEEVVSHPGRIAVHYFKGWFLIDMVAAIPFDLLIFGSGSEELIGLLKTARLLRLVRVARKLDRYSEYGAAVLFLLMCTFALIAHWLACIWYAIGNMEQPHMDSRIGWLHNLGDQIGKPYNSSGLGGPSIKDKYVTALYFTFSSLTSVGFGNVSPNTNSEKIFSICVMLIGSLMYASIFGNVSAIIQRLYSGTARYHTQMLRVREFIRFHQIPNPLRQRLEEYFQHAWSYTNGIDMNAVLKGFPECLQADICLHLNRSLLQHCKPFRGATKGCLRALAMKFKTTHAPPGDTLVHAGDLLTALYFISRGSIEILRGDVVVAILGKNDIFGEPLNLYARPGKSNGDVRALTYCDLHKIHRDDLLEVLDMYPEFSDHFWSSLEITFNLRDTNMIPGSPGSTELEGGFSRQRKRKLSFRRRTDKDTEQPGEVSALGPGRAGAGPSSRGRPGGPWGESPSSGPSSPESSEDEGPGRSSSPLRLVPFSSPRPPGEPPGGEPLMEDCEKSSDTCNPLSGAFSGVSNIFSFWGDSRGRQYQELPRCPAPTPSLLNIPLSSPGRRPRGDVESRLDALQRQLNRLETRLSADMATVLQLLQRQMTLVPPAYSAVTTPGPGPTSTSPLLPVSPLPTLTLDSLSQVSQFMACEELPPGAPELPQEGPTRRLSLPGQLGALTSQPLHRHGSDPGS
row,Structure (SMILES),"hERG current change (%, negative = inhibition) at 10uM [%]"
1,C=CCc1cc(Cl)ccc1OCCN(C)C.O=C(O)C(=O)O,-42
2,CC(C)CC(COCc1ccc([N+](=O)[O-])cc1)N1CCN(C(=O)c2ccc(C(F)(F)F)cc2)CCC1=O (stereo not drawn),-67.1
3,CC(C)(c1ccccc1)c1ccc(OCC(O)CN2CCCC2)cc1.Cl (stereo not drawn),-60.3
4,O=C(COc1ccccc1)N1CCN(C(=O)c2ccco2)CC1,-8.03
5,CCOC(=O)C1=C(COC(=O)CCOc2ccccc2C)NC(=O)NC1C (stereo not drawn),-28.4
6,Cc1ccccc1OCC(=O)Nc1cc(S(=O)(=O)N2CCCCC2)ccc1N1CCN(C)CC1,-28.3
7,CCN(CCn1cccn1)C(=O)C1CCC(=O)N(CCN2CCOCC2)C1 (stereo not drawn),6.14
8,CC(=O)N1CCN(Cc2nc3cc(NC(=O)COc4cccc(C)c4)ccc3n2C)CC1.Cl,-15.3
9,CCOc1ccc(C(=O)Nc2nnc(S(=O)(=O)N(C)Cc3ccco3)s2)cc1,9.14
10,COc1ccc(N2CCN(CCCNC(=O)C3(S(=O)(=O)c4ccc(Cl)cc4)CC3)CC2)cc1,-61.5
11,CC(C)OC(=O)c1sc2nc(-c3ccccc3)ccc2c1N,16.7
12,O=C(c1cnn2ccccc12)N1CCN(C2CCCCC2)CC1,-9.39
13,COc1cc(C(=O)N/N=C/c2ccc(OC(=O)c3ccccc3Cl)c(OC)c2)ccc1O,13.4
14,COc1ccc(CC(=O)NCC2CCCN(Cc3ccccc3OC)C2)cc1 (stereo not drawn),10.5
15,CCNC(=S)N1CCN(CCN2C(=O)c3cccc4cccc(c34)C2=O)CC1,0.247
16,OC(COc1ccccc1)CN1CCCC1 (stereo not drawn),14.5
17,CN1CCN(CC(=O)N2c3ccccc3Sc3ccccc32)CC1,-13.7
18,Cc1c(NC(=O)c2cc(-c3ccccc3)on2)c(=O)n(-c2ccccc2)n1C,-27.7
19,CCC(C)(C)c1ccc(OCC(=O)Nc2ccncc2)cc1,-16
20,CCOc1ccc(NC(=O)CSCC(=O)O)cc1,1.8
21,Cc1cc(OCC(=O)OC(C)(C)C)c2c3c(c(=O)oc2c1)CCC3,5.64
22,Cc1occc1C(=O)NNC(=O)c1nn(C)c(=O)c2ccccc12,8.46

row,Structure (SMILES),"hERG current change (%, negative = inhibition) at 10uM [%]"
1,CN=C1c2cc3c(Br)c(OC)ccc3n2CCN1C.Cl,-66.9
2,CC1CCN(S(=O)(=O)c2cc(C(=O)N3CCN(c4ncccn4)CC3)ccc2Br)CC1,-72.4
3,COc1cc(CNC(C)(C)C)cc(Br)c1OCc1cccs1.Cl,-28.7
4,CC(=O)n1cc([C@H]2C=C(C(=O)N3CCN(Cc4ccccc4)CC3)O[C@@H](OCCCCO)C2)c2ccccc21,-42.5
5,COc1ccccc1NC(=S)NNC(=O)c1ccccc1,-1.04
6,CCCC(=O)N(CCN(Cc1ccccc1)C(=O)CCC)Cc1ccccc1,-42.5
7,O=C(c1cccc(Br)c1)N1CCCC1,0.701
8,Cl.O=C(c1ccco1)N(CCCN1CCOCC1)c1nc(-c2ccc(F)cc2)cs1,-29.4
9,O=C(NCCCN1CCN(c2ccccc2F)CC1)C1CCN(S(=O)(=O)c2cccs2)CC1,-60.6
10,CCOC(=O)N1CCN(CC(O)COc2ccc(OC)cc2C(C)(C)C)CC1.Cl (stereo not drawn),-12
11,CS(=O)(=O)c1ccccc1-c1nc(-c2cc(C(F)(F)F)cc(C(F)(F)F)c2)no1,4.06
12,O=C(c1cccc(S(=O)(=O)N2CCOCC2)c1)N(Cc1nnc(-c2ccccc2Cl)o1)C1CC1,-24.9
13,COc1ccc(C(=O)NCC(=O)N/N=C/C=C/c2ccccc2)cc1OC,-93.6
14,NC(=O)Cc1ccc(C(=O)c2ccccc2)s1,7.3
15,Cc1ccc(NC(=O)C2CCCN2C(=O)OCc2ccccc2)c(C)c1 (stereo not drawn),12.7
16,COc1cccc(OCCn2cccc2/C=C2/C(=N)N3OC(C)=CC3=NC2=O)c1,-23.5
17,Cc1ccc(N(CC(=O)NC2CCCC2)C(=O)CCC(=O)Nc2nc(C)cs2)cc1,-11.9
18,Cn1c(=O)c(=O)n(C)c2cc(N3CCCCC3)c(NS(=O)(=O)c3ccc(Br)cc3)cc21,-65.1
19,CSc1nnc2c3ccccc3n(CCc3ccccc3)c2n1,-12.1
20,CCOC(=O)c1cc2c(=O)n3ccccc3nc2n(Cc2ccco2)c1=NC(=O)c1cccnc1,-37.4
21,Cn1c(=O)[nH]c(=O)c2c1nc(N1CCCC1)n2CCCSc1nc2ccccc2o1,-25.4
22,COc1cc(N(Cc2ccccc2)Cc2ccccc2)c2ncn(C(C)C)c2c1,6.37

row,Structure (SMILES),"hERG current change (%, negative = inhibition) at 10uM [%]"
1,CCCN(CC(=O)Nc1ccccc1OC)C(=O)CCNC(=O)c1ccccc1OC,-2.16
2,CN1CCN(CC/C=C2/c3ccccc3Sc3ccc(S(=O)(=O)N(C)C)cc32)CC1,-64.7
3,O=C(CCNC(=O)c1ccccc1)OCN1C(=O)c2ccccc2C1=O,-5.38
4,CCCC12CN3CC(C)(CN(C1)C3c1ccco1)C2=O (stereo not drawn),-4.64
5,Cc1ccc(-c2c(C)n([O-])c3c([n+]2=O)CCCCC3)o1,-1.3
6,O=C(O)CN1C(=O)c2ccc(Oc3ccc([N+](=O)[O-])cc3)cc2C1=O,23.2
7,CCOC(=O)c1cc(C)[nH]c(=S)c1C#N,-23.4
8,Cc1ccccc1OCCCC(=O)Nc1ccc(Br)cc1,5.24
9,CCN(CC)C(=O)C1CCCN(c2ccccc2[N+](=O)[O-])C1 (stereo not drawn),-1.67
10,CC(=NCCc1c[nH]c2ccccc12)c1c(O)n(Cc2ccccc2)c(=O)[nH]c1=O,0.859
11,COc1cccc(CNC(=O)CCC2CCCN(Cc3ccc(OC(F)F)cc3)C2)c1 (stereo not drawn),-76.6
12,O=C(c1cc[n+]([O-])cc1)N1CCCC(N2CCN(c3cccc(C(F)(F)F)c3)CC2)C1 (stereo not drawn),-6.27
13,O=C(NCCNc1ccc2ccccc2c1)c1cccn2c(=O)c3sccc3nc12,-6.94
14,O=C(CC1C(=O)NCCN1Cc1ccccc1C(F)(F)F)NCCN1CCCCC1=O (stereo not drawn),16.9
15,Cc1ccc(Cl)c(OCC(=O)Nc2cc(S(=O)(=O)N3CCOCC3)ccc2N2CCCC2)c1,-15.4
16,O=C(CSc1nnc(COc2ccc(Cl)cc2)o1)N1CCN(c2ccccc2)CC1,-1.37
17,Cc1ccc(N(CCCCN2C(=O)c3ccccc3C2=O)C(=O)c2ccc(Cl)s2)cc1,2.79
18,Cc1cc(Cl)ccc1NC(=S)N1CCN(C(=O)c2ccco2)CC1,-8.95
19,COc1ccccc1C1=NCc2nnc(CSC)n2-c2ccc(Cl)cc21,-19.1
20,O=C(CSc1nnc2scc(-c3ccccc3)n12)N1CCN(Cc2ccccc2)CC1,-41.8
21,O=C(CCC1CCCN(Cc2ccc(O)c(Cl)c2)C1)NCc1ccccc1F (stereo not drawn),-43.2
22,CC(C)CNS(=O)(=O)c1ccc(CCC(=O)N2CCN(c3ccccc3)CC2)cc1,-91.3

row,Structure (SMILES),"hERG current change (%, negative = inhibition) at 10uM [%]"
1,CCCn1ncc(CN2CCC(CO)(Cc3ccc(OC)cc3)CC2)c1C,-41.9
2,Cc1ccc2c(c1)N(CC(=O)N1CCCCC1)C(=O)C(C)O2 (stereo not drawn),11.9
3,Cc1ccc(-n2c(CC#N)n[nH]c2=S)c(C)c1,3.3
4,CCOC(=O)C1=NN(C(=O)Cc2ccccc2)C(O)(C(C)(C)C)C1 (stereo not drawn),9.74
5,Oc1c(C(c2cccs2)N2CCN(c3ccccc3)CC2)sc2ncnn12 (stereo not drawn),-33.6
6,CCN(CC)c1ccc(S(=O)(=O)N2CCOCC2)cc1NC(=O)COC(=O)COc1ccccc1C,12.7
7,C/C(=N/NC(=O)C(O)(c1ccccc1)c1ccccc1)c1ccc([N+](=O)[O-])o1,-71.6
8,O=[N+]([O-])c1ccc(CN2CCN(c3ccc(Cl)cc3)CC2)o1,-2.29
9,O=C(NCCN1CCCCC1)Nc1ccc(F)cc1,-13.1
10,COc1ccc(OCc2cc(C(=O)NCC(C)(C)N3CCOCC3)no2)c(Cl)c1,-31.8
11,CCCCN(C)CCCNC(=O)CCn1nc(-c2ccccc2)ccc1=O,-52.9
12,CC12CN3CC(C)(CN(C1)C3c1cccnc1)C2=O (stereo not drawn),-0.24
13,O=C(NCc1ccccn1)c1ccccc1OCc1ccc(F)cc1,-56.9
14,COc1ccc(-n2c(COc3ccc(C)cc3)nnc2SCc2ccc(C#N)cc2)cc1,-29.6
15,Cc1nn(-c2ccccn2)c2nc(-c3cccs3)cc(C(=O)NCc3ccco3)c12,-67.3
16,O=C(N/C(=C/C=C/c1ccccc1)C(=O)N1CCCCC1)c1ccc([N+](=O)[O-])cc1,-72.8
17,O=C(NCc1cccnc1)c1nc(-c2ccccc2)n(-c2ccccc2)n1,-14.7
18,C/C=C/C(=O)N1CC2(CC(c3cccc(NC(=O)COc4ccc(Cl)cc4)c3)=NO2)C[C@@H]1C(N)=O (stereo partly drawn),-41.4
19,CC(C)c1nnc(NC(=O)CCC(=O)NC2CCCCC2)s1,1.73
20,Cc1nc2ccccc2n1CCOc1ccc(F)cc1,-19.8
21,Cl.Oc1cccc(C(O)CNCc2ccc(-c3ccccc3)cc2)c1 (stereo not drawn),-66

# From PMC4336329 (PLoS ONE, 2015)
